NR2F2 inh – NR2F2 (human) inhibition, primary screen | P24468 | HEK293T NGFI-A luciferase reporter, luminescence | inhibition, % at 8.6 µM | actives 0.7% (n = 370,000) | AID 686940;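 active = inhibition above a per-plate cutoff, mean inhibition of test wells between control levels plus 3 SD, cut at about 38% in these data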;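 also: cells cotransfected with COUP-TFII expression vector driving the NGFI-A reporter; 0% = median of COUP-TF2 test wells and 100% = reporter-only cells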
Efflux pump inh – inhibitors of Candida antifungal efflux pumps expressed in yeast; S. cerevisiae Candida pump triplex, Nile Red efflux; inhibition, % at 10 µM; actives 0.44% (n = 330,000);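 active = plate passing quality check with inhibition over a set limit, or well fluorescence over plate mean plus 4 SD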;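 also: Nile Red retained in pooled yeast measured as flow cytometry median fluorescence; 0% = buffer negative control and 100% = Enniatin B positive control; higher means more Nile Red kept so more efflux inhibition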
NCOA2 inhibitor – inhibits human steroid receptor coactivator 2 | inhibition, % at 9 µM | actives 0.17% (n = 370,000) | AID 651957 | Q15596 | HEK293 GAL4-SRC2 luciferase reporter, luminescence;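 active = inhibition above the mean inhibition of all tested compounds plus 3 SD, set per campaign, cut at about 52% in these data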;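 also: 0% = DMSO treated cells and 100% = cells given Gossypol at 36 µM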
NCOA3 inh – inhibits human SRC3 coactivator; HEK293 GAL4-SRC3 luciferase reporter, luminescence; actives 0.17% (n = 360,000); inhibition, % at 3.6 µM; AID 588352; Q9Y6Q9;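 active = inhibition above a per-campaign cutoff, the mean of all compounds plus 3 SD, cut at about 60% in these data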;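 also: 0% = DMSO-treated cells and 100% = gossypol-treated cells at 36 µM; higher means less SRC3-driven luciferase light from the GAL4 reporter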
Target sequence (Q9Y6Q9 whole entry, looked up, the tested form may be a part): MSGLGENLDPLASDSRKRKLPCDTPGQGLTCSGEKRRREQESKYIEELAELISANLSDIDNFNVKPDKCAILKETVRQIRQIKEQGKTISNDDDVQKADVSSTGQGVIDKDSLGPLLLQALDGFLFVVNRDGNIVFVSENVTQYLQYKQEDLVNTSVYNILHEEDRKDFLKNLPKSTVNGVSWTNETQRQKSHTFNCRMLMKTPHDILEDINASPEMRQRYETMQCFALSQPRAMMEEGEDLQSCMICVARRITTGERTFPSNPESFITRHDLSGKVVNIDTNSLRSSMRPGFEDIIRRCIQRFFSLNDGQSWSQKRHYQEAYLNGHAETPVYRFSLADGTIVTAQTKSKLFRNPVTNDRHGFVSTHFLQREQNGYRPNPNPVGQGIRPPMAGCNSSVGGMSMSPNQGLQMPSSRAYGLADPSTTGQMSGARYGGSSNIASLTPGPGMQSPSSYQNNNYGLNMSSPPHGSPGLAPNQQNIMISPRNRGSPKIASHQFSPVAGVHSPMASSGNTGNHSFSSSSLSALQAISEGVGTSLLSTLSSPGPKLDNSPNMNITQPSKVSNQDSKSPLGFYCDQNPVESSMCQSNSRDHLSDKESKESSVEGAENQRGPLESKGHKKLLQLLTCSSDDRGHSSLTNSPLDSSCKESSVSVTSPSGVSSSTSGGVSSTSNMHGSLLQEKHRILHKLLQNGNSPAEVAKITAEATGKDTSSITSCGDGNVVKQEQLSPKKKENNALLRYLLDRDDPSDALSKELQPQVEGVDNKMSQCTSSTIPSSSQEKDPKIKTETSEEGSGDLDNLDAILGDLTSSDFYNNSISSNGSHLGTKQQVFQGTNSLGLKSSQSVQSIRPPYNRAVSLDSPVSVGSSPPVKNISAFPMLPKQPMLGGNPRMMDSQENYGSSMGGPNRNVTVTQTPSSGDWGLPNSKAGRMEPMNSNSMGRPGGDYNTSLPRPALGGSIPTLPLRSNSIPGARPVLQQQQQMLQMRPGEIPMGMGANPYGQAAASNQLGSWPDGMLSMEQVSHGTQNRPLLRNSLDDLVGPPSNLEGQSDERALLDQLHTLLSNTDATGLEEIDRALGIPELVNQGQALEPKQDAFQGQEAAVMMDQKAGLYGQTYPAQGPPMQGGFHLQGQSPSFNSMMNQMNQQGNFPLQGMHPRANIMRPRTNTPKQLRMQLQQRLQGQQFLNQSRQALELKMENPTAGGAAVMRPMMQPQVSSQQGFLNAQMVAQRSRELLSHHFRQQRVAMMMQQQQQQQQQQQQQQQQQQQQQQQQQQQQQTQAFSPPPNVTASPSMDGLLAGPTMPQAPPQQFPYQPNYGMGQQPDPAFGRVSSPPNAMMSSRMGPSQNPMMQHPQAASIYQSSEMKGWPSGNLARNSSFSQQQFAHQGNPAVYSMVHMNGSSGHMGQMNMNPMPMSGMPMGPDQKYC
LRH-1 inv ag – inverse agonists of human LRH-1 (NR5A2) | HEK293T StAR-luciferase reporter, LRH-1 transfected, 24 h | actives 0.13% (n = 360,000) | inhibition, % at 3.6 µM;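 active = inhibition above the mean inhibition of all tested compounds plus 3 SD, cut at about 73% in these data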;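 also: 0% = DMSO wells and 100% = reporter-only cells lacking LRH-1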
NCOA1 inh – inhibits human SRC1 coactivator | HEK293 GAL4-SRC1 luciferase reporter, luminescence | inhibition, % at 3.6 µM | actives 0.12% (n = 360,000) | AID 588354;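 active = inhibition above the campaign mean plus 3 SD, with each screening campaign given its own cutoff, cut at about 60% in these data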;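 also: 0% = DMSO treated cells and 100% = gossypol at 36 µM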
VP16 Luc counter – counter-screen for COUP-TFII antagonists: inhibitors of VP16 | HEK293 Gal4-VP16 luciferase reporter, luminescence | actives 25% (n = 2,500) | inhibition, % at 8.5 µM | shares compounds with NR2F2 inh; in the data active = inhibition above about 13%
COUP-TFII conf – COUP-TFII (NR2F2) inhibition, confirmation assay | shares compounds with NR2F2 inh | HEK293 NGFI-A luciferase reporter, luminescence | inhibition, % at 8.5 µM | actives 45% (n = 2,500) | AID 687008;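 active = mean inhibition over three repeats above a set limit taken from the earlier primary screen, cut at about 38% in these data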;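 also: 100% = cells given the luciferase reporter alone without the COUP-TF2 vector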
* hit, by the source's call. Sampled rows, rich in hits. Any-hit rate of the full collection: about 1.2%.

O=C(Nc1cccc(S(=O)(=O)c2cccc(NC(=O)c3ccco3)c2)c1)c1ccco1 was read as NR2F2 inh 70*, Efflux pump inh 0, NCOA2 inhibitor 17, NCOA3 inh 31, LRH-1 inv ag 15, NCOA1 inh -27, VP16 Luc counter 5 and COUP-TFII conf 32.
For CCc1nc2ccc(C(=O)Nc3cc(-c4ccccc4)ccc3OC)cn2c1N(C)Cc1nccs1 the results were NR2F2 inh 50*, NCOA2 inhibitor 9, NCOA3 inh 15, LRH-1 inv ag -14, NCOA1 inh 13, VP16 Luc counter 6 and COUP-TFII conf 21.
Cc1ccc(/C=C2\SC(=S)N(CCCC(=O)NC3CCCC3)C2=O)cc1 was read as NR2F2 inh 42*, Efflux pump inh 0, NCOA2 inhibitor 89*, NCOA3 inh 57, LRH-1 inv ag 34, NCOA1 inh 59, VP16 Luc counter 12 and COUP-TFII conf 21.
Screening CCCCCCCCCCOC(=O)Cn1c(COc2ccccc2OC)[n+](C)c2ccccc21 returned NR2F2 inh 44*, Efflux pump inh 0, NCOA2 inhibitor -26, NCOA3 inh 11, LRH-1 inv ag 22, NCOA1 inh 15, VP16 Luc counter 4 and COUP-TFII conf 36.
Screening CCOc1ccc(CCNC(=O)c2ccc3[nH]ccc3c2)cc1OCC returned NR2F2 inh 41*, VP16 Luc counter -12 and COUP-TFII conf 13.
For CCN(CC)c1ccc(Nc2nc(N3CCOCC3)c3ccccc3n2)cc1 the results were NR2F2 inh 60*, Efflux pump inh 0, NCOA2 inhibitor 29, NCOA3 inh 37, LRH-1 inv ag 34, NCOA1 inh 13, VP16 Luc counter 8 and COUP-TFII conf 43*.
For CCN(CC)CCn1c(-c2ccccc2)nc(=S)c2c1CC(C)(C)OC2 the results were NR2F2 inh 4, Efflux pump inh 0, NCOA2 inhibitor -5, NCOA3 inh -2, LRH-1 inv ag -8 and NCOA1 inh -30.
For C=CCC(Nc1ccccc1)C12C=CC(O1)C(C(=O)OC)=C2C(=O)OC (centres undefined) the results were NR2F2 inh -2, Efflux pump inh 0, NCOA2 inhibitor -7, NCOA3 inh 3, LRH-1 inv ag -6 and NCOA1 inh -4.
COCC(C)n1c(-c2ccc3c(c2)NC(=O)CO3)csc1=Nc1ccc(OC(F)F)cc1 (centres undefined) was read as NR2F2 inh 48*, Efflux pump inh 0, NCOA2 inhibitor 28, NCOA3 inh 24, LRH-1 inv ag 39, NCOA1 inh 20, VP16 Luc counter 16* and COUP-TFII conf 56*.
Screening Cc1nc(N)c(C#N)c(-c2ccccc2)c1C returned NR2F2 inh -1, Efflux pump inh 0, NCOA2 inhibitor -3, NCOA3 inh 20, LRH-1 inv ag 5 and NCOA1 inh 16.
`Clc1ccccc1Cn1nc(-c2ccccc2)nc1-c1ccccc1` gave NR2F2 inh -24, Efflux pump inh 0, NCOA2 inhibitor 0, NCOA3 inh 13, LRH-1 inv ag -9 and NCOA1 inh 4.
O=c1[nH]c(C2CCN(S(=O)(=O)c3ccc4c(c3)OCCO4)CC2)nc2c1nnn2Cc1c(F)cccc1Cl was read as NR2F2 inh 13, Efflux pump inh 0, NCOA2 inhibitor 19, NCOA3 inh 24, LRH-1 inv ag -7 and NCOA1 inh 11.
`CCc1nc2ccccc2c(C(=O)OCC(=O)Nc2ccc(S(=O)(=O)N3CCOCC3)cc2)c1C` gave NR2F2 inh 14, Efflux pump inh 0, NCOA2 inhibitor 4, NCOA3 inh -1, LRH-1 inv ag 14 and NCOA1 inh 15.
Screening O=C(ONC(=O)C1CCCCC1C(=O)NOC(=O)c1ccccc1)c1ccccc1 (centres undefined) returned NR2F2 inh 37, NCOA2 inhibitor 13, NCOA3 inh 14, LRH-1 inv ag 20 and NCOA1 inh 6.
Screening Cc1oc(C(C)(C)C)cc1C(=O)NCc1ccc2c(c1)OCO2 returned NR2F2 inh 9, Efflux pump inh 0, NCOA2 inhibitor -4, NCOA3 inh 11, LRH-1 inv ag -8 and NCOA1 inh -3.
CC1CC(C)CN(S(=O)(=O)c2ccc(C(=O)NCc3ccc4c(c3)OCO4)cc2)C1 (centres undefined) was read as NR2F2 inh 9, Efflux pump inh 0, NCOA2 inhibitor -3, NCOA3 inh 6, LRH-1 inv ag -1 and NCOA1 inh 4.
`O=C(Nc1ccc(Br)cc1)c1ccc(F)c(S(=O)(=O)NCc2cccs2)c1` gave NR2F2 inh 72*, Efflux pump inh 0, NCOA2 inhibitor 14, NCOA3 inh 20, LRH-1 inv ag 35, NCOA1 inh 11, VP16 Luc counter -2 and COUP-TFII conf 56*.
`O=C(NCCc1nnc2ccc(N3CCCCCC3)nn12)c1ccccc1` gave NR2F2 inh 1, Efflux pump inh 0, NCOA2 inhibitor 15, NCOA3 inh -5, LRH-1 inv ag -14 and NCOA1 inh -16.
For CCOc1ccc(C(=O)CCC(=O)Nc2ccc(C)c(S(=O)(=O)N3CCCCC3)c2)cc1 the results were NR2F2 inh -9, NCOA2 inhibitor -11, NCOA3 inh 11, LRH-1 inv ag 7 and NCOA1 inh 1.
For Cc1cccc(OCc2n(CC(=O)OC3CC(C)CCC3C(C)C)c3ccccc3[n+]2C)c1 (centres undefined) the results were Efflux pump inh 0, NCOA3 inh 26, LRH-1 inv ag 14 and NCOA1 inh 7.
Cc1ccc(NS(=O)(=O)c2cccc(C(=O)NC3CCN(Cc4ccccc4)CC3)c2)cc1 was read as NR2F2 inh 40*, NCOA2 inhibitor 15, NCOA3 inh 14, LRH-1 inv ag 19, NCOA1 inh 8, VP16 Luc counter 3 and COUP-TFII conf 20.
`O=C(Nc1ccc(Oc2ccccc2)cc1)c1csc([C@H]2C[C@H](O)[C@@H](CO)O2)n1` gave NR2F2 inh 77*, NCOA2 inhibitor 17, NCOA3 inh 10, LRH-1 inv ag 44, NCOA1 inh 11, VP16 Luc counter -4 and COUP-TFII conf 61*.
For CSc1ccc(NC(=O)Nc2cccn(Cc3ccccc3F)c2=O)cc1 the results were NR2F2 inh 39*, Efflux pump inh 0, NCOA2 inhibitor -21, NCOA3 inh -18, LRH-1 inv ag -23, NCOA1 inh -15, VP16 Luc counter -73 and COUP-TFII conf -8.
